# In the library only some 4.1% were active in any assay of this set; here they are far more common.
# ssDAF-12 act – activators of S. stercoralis DAF-12 nuclear receptor; AID 652126; 1% of 370,000 active; HEK293 ssDAF-12/GRIP1 lit1-tk-luc reporter, luminescence; % of 3 µM dafachronic acid response; activation, % at 6.8 µM;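 active = activation above the mean over all tested compounds plus 3 SD, cut at about 0.9% in these data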;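 also: 0% = DMSO-only wells and 100% = 3 µM delta7-dafachronic acid wells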
# hgDAF-12 ag – hgDAF-12 agonism, primary luciferase screen. HEK293 GAL4-hgDAF12 UAS-luciferase reporter, agonist luminescence; normalized to butyrate control. activation, % at 6.8 µM. 1.8% of 370,000 active. AID 687014;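 active = activation above a cutoff set at the mean of all screened compounds plus 3 SD, cut at about 10% in these data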;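 also: 0% = DMSO wells and 100% = sodium butyrate wells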
# DAX1 inh-1 – NR0B1 (DAX1) inhibition; AID 504766; HEK293 Gal4-DAX1 luciferase reporter, luminescence; inhibition, % at 6.75 µM; 0.99% of 340,000 active;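 active = inhibition above the mean over all tested compounds plus 3 SD, cut at about 4.2% in these data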;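 also: 0% = DAX1-transfected cells with DMSO and 100% = empty-vector control cells with DMSO; inhibition shows as a rise in luminescence from relieved DAX1 repression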
# Target sequence (P51843 207-470 limits assumed): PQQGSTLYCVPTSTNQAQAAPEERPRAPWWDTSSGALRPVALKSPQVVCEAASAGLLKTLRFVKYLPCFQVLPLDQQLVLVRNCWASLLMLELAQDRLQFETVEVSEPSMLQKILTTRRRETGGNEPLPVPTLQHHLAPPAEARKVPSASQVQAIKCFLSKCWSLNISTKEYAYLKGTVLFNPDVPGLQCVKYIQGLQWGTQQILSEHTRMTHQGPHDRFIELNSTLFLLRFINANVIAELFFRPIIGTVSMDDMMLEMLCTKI
# hcDAF12 agonist – activators of H. contortus DAF-12 nuclear receptor. AID 652067. HEK293 hcDAF-12 lit1-tk-luc reporter, luminescence; 0% DMSO, 100% Δ7-dafachronic acid. 1.4% of 370,000 active. activation, % at 6.8 µM;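 active = activation above the mean of all tested compounds plus 3 SD, cut at about 5.5% in these data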;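 also: 100% = response to 3 µM Δ7-dafachronic acid high control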
# DAX1 inh-2 – inhibitors of DAX1 repression of SF-1 activated StAR promoter | inhibition, % at 6.8 µM | HEK293T StAR-luciferase reporter, SF-1/DAX-1 repression relief | AID 652010 | 1.1% of 370,000 active;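 active = inhibition above the mean over all tested compounds plus 3 SD, cut at about 3.6% in these data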;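 also: 0% = DAX-1 cells with DMSO and 100% = cells lacking DAX-1 with DMSO; higher inhibition means more luminescence from relief of DAX-1 repression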
# PolyA inh – yeast polyadenylation inhibition; S. cerevisiae SKY197-pL101 polyadenylation reporter, beta-gal luminescence; efflux-impaired pdr1/pdr3 knockout yeast; score 100 = 6 SD above DMSO; activity score, % at 12 µM; 0.02% of 300,000 active; AID 1875;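 active = lowest replicate activity score at least 50, where 100 means six control SD above control mean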;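 also: yeast exposed to compound for 9 h at 30 °C; higher score means more reporter readthrough which indicates perturbed polyadenylation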
# Numbers without * were called inactive; nt = no result shown.
SMILES,ssDAF-12 act,hgDAF-12 ag,DAX1 inh-1,hcDAF12 agonist,DAX1 inh-2,PolyA inh
c1ccc(-c2ccc(-c3nc(-c4cccnc4)no3)cc2)cc1,0,7,2,2,3.8*,-23
O=C(Nc1ccc([N+](=O)[O-])cc1Cl)c1cccc([N+](=O)[O-])c1,-1,2,1,0,0,nt
O=C(Nc1cccc(O)c1)c1cc(-c2ccco2)on1,-1,11*,1,1,1,4
O=C(c1[nH]c(C(F)(F)F)nc1-c1ccccc1)N1CCN(c2ncccc2C(F)(F)F)CC1,-1,-3,nt,-2,0,nt
CCOc1ccc(CCN2C(=O)C(=O)N([C@@H](CC(C)C)CN3CCC[C@H]3CN3C(=O)C(=O)NC[C@@H]3Cc3ccccc3)C[C@@H]2Cc2ccc(O)cc2)cc1,-1,0,nt,0,3.9*,nt
COc1ccccc1CNC(=O)c1ccc(S(=O)(=O)N(C)c2ccccc2)cc1,-1,-6,-2,0,-3,nt
O=C(O)C1CCN(C(=O)c2ccccc2N2C(=O)[C@@H]3Cc4c([nH]c5ccccc45)C(c4cccc(Cl)c4)N3C2=O)CC1 (stereo not given in full),1.0*,3,2,5.6*,-1,-13
COc1ccc([C@@]23CCN=C2c2[nH]c4ccccc4c2CCN3)c(N)c1,-1,-1,nt,5,nt,nt
COc1ccccc1NC(=O)OC1CC2CC1[C@H]1CCCCN1[C@H]2Cc1ccccc1 (stereo not given in full),-1,-1,nt,0,0,nt
Cn1ccsc1=NC(=O)c1cccc(C#N)c1,-1,3,4.5*,0,0,-10
CCc1ccc(Nc2nnc(SCC(=O)Nc3ccc(C(=O)O)cc3)s2)cc1,0,5,4,1,3.7*,-14
CSc1nc2ccc(NC(=O)C3=NNC(=O)CC3)cc2s1,0,7,1,5.6*,2,7
Cc1ccc(S(=O)(=O)N(C)[C@H]2C[C@H]3c4[nH]c5c(-c6ccccc6)cccc5c4CCN3C(=O)[C@H]2[C@H](C)O)cc1,-1,5,nt,0,0,nt
N/C(=N\OC(=O)COc1ccccc1)c1ccccn1,-1,11*,3,0,3,20
O=C(NC1CCN(Cc2ccccc2)CC1)c1ccccc1,-1,-3,2,0,0,-19
COc1ccc(-c2c(NC(=O)c3ccco3)n(-c3ccc(C)cc3)nc(C)c2=O)cc1,-1,0,nt,3,0,17
CC(C)CN1C(=O)C[C@@]2(C(=O)N(C)c3ccc(NS(=O)(=O)C4CCCCC4)cc32)C1c1ccccc1 (stereo not given in full),-1,-4,nt,-1,0,nt
Cc1cc(N2O[C@]34C=C[C@]25C[C@@H](O)CC[C@]5(C)C3CC[C@]2(C)[C@@H]([C@H](C)/C=C/[C@H](C)C(C)C)CC[C@H]24)no1 (stereo not given in full),1.0*,3,0,5,1,nt
O=C(COC(=O)c1ccc2c(c1)OCO2)Nc1ccccc1OC(F)F,-1,2,-1,0,-2,nt
CS(=O)(=O)N(Cc1ccc(Cl)cc1)c1ccc(C(=O)N/N=C/c2cc3ccccc3nc2Cl)cc1,-1,0,0,2,-1,-11
COc1ccc(CCNC(=O)C/C(C)=N/NC(=O)C23CC4CC(CC(C4)C2)C3)cc1OC,0.9*,7,1,2,2,-5
CCn1c(O)c(C2=c3ccccc3=NC2=O)c2cc(Br)ccc21,1.0*,3,nt,5,0,-66
Fc1ccc(-c2nnc(Cc3ccc(Cl)cc3)o2)cc1,-1,12*,2,-1,1,-5
CC(=O)Oc1cccc(NC(=O)c2cccc(C(=O)Nc3cccc(OC(C)=O)c3)c2)c1,-1,0,0,-1,-1,-20
COc1ccc(C2C(C(=O)N3CCOCC3)CCC(=O)N2c2ccc(OC)cc2)cc1 (stereo not given),0,2,0,0,0,-5
O=C(Nc1ccccc1C(=O)NCCc1ccccc1)c1ccco1,0,11*,2,5,1,13
COc1ccc(NS(=O)(=O)c2cccc(C(=O)NCC(c3ccc(OC)cc3)N3CCCCC3)c2)cc1 (stereo not given),-1,-3,0,0,2,nt
COc1ccc(CNc2cccnc2Cl)cc1,0,11*,nt,1,0,nt
CCN(CCn1cccn1)C(=O)CCc1nnc(-c2ccccc2)o1,-1,8,-1,1,1,4
CC(C)CNC(=O)c1cc(-c2ccc3c(c2)OCO3)on1,0,9,3,3,3,3
